In the supplement of paper PMC10849652:
The full data set covers some 8,800 targets. This sample favours those with a hit. About 0.5% of all pairs of compound and target were hits.

Columns and labels:
Assay in all cases: log2 fold change, soluble protein after heating vs DMSO (PISA); higher = thermal stabilisation; K562 lysate, 10 uM; active = over 0.2 and 3.5 SD of the protein, either way, in both replicates (recomputed)
[1] = compound: C#Cc1cccc(Nc2ncnc3cc(OCCOC)c(OCCOC)cc23)c1 [erlotinib]
Outline: (§1)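 Soluble protein was defined as the supernatant remaining after 21,000xg for 90 min, following pooling of heated aliquots and adjustment to 0.5% NP-40 at 4°C. Before that, crude K562 extract at 1 mg/mL protein in PBS pH 7.4 with 1 mM MgCl2 was treated with 10 μM compound for 30 min and heated for 3 min across 48°C-58°C. Quantification used TMTpro 16plex LC-MS/MS with channel sums equalised, and values are log-two fold changes in thermal stability relative to solvent controls from duplicates.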

[2] = compound: C/C(=N\NC(=O)C1=CC(=CC=C1)S(=O)(=O)N2CCOCC2)/C3=C(C=CC(=C3)Cl)O
Outline: as §1

[3] = compound: C1=CC(=CC=C1C2=NC3=C(N2)C=C(C=C3)C(=O)N)OC4=CC=C(C=C4)Cl
Outline: as §1

[4] = compound: C1=CC2=C(C=CC(=C2)/C=C\3/C(=O)NC(=NCC4=CC=CS4)S3)N=C1
Outline: as §1

[5] = compound: C1=CC2=NC=CN=C2C=C1/C=C/3\C(=O)NC(=O)S3
Outline: as §1

[6] = compound: C1=CC=C(C=C1)C2=NC(=C(N2)C3=CC=NC=C3)C4=CC(=C(C=C4)Cl)O
Outline: as §1

[7] = compound: C1=CC=C2C(=C1)C3=NNC4=CC=CC(=C43)C2=O
Outline: as §1

[8] = compound: C1CCN(C1)C(=O)NC2=CC=CC(=C2)NC3=NC=C(C(=N3)NCCC4=CN=CN4)Br
Outline: as §1

[9] = compound: C1CN(CCC1(CC2=CC=C(C=C2)Cl)N)C3=NC=NC4=C3C=CN4
Outline: as §1

[10] = compound: C1COCCN1CCN2C3=CC=CC=C3N=C2NC(=O)C4=CC(=CC=C4)[N+](=O)[O-] [IRAK-1-4 Inhibitor I]
Outline: as §1

[11] = compound: C=CC(=O)N1CCC[C@@H](n2nc(-c3ccc(Oc4ccccc4)cc3)c3c(N)ncnc32)C1 [ibrutinib]
Outline: as §1

[12] = compound: CC(=O)c1cnc2ccc(-c3cc(Cl)c(O)c(Cl)c3)nc2c1N[C@H]1CC[C@H](CN(C)C)CC1
Outline: as §1

[13] = compound: CC(C)(C)Cn1c(N)nc2ccc(-c3[nH]c(C(C)(C)C)nc3-c3ccc(F)cc3)nc21 [ralimetinib]
Outline: as §1

[14] = compound: CC(C)(O)CC(=O)NCCn1ccc2ncnc(Nc3ccc(Oc4cccc(C(F)(F)F)c4)c(Cl)c3)c21
Outline: as §1

[15] = compound: CC(C)C1=C2N=C(C=C(N2N=C1)NCC3=CC=CC=C3)NCCCCCCN
Outline: as §1

[16] = compound: CC1=C(C(CC(=O)N1)C2=CC=C(C=C2)C(F)(F)F)C(=O)NC3=C(C=C4C(=C3)C=NN4)F
Outline: as §1

[17] = compound: CC1=C(C2=C(C=C1)C(=O)C3=CC=CC=C3N2CCCN)C
Outline: as §1

[18] = compound: CC1=C(C=C(C=C1)NC(=O)C2=CC(=CC=C2)C(C)(C)C#N)NC3=CC4=C(C=C3)N=CN(C4=O)C
Outline: as §1

[19] = compound: CC1=C(C=C(C=C1)NC(=O)C2=CC(=CC=C2)N(C)C)NC(=O)C3=CC=C(C=C3)O
Outline: as §1

[20] = compound: CC1=CC=C(C=C1)SC2=C3C=C(SC3=CN=C2)C(=O)N
Outline: as §1

Measured: log2 fold change

SH3BP5L (UniProt Q7L8J4)
inactive: [1] 0.001 | [2] -0.156 | [3] 0.004 | [4] -0.058 | [5] -0.032 | [6] 0.003 | [7] 0.065 | [8] -0.019 | [9] 0 | [10] 0 | [11] 0.007 | [12] 0.013 | [13] -0.024 | [14] -0.035 | [15] 0.032 | [16] 0.009 | [17] -0.02 | [18] 0.021 | [19] -0.017 | [20] -0.045

SRM (UniProt P19623)
Chain of UniProt P19623 (P19623 whole entry, looked up): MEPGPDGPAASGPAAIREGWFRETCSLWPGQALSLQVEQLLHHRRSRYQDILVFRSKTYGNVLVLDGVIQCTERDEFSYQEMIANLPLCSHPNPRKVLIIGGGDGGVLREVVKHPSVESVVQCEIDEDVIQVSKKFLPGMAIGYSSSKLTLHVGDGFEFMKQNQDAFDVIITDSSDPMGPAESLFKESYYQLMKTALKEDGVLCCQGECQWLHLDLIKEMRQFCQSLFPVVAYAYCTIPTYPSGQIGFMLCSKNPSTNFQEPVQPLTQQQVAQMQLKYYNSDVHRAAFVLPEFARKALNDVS
inactive: [1] -0.006 | [2] 0.039 | [3] 0.017 | [4] -0.001 | [5] 0.014 | [6] 0.004 | [7] -0.003 | [8] 0.017 | [9] 0.027 | [10] 0.007 | [11] 0.018 | [12] 0.007 | [13] 0.025 | [14] -0.047 | [15] -0.011 | [16] -0.003 | [17] -0.006 | [18] 0.003 | [19] 0 | [20] -0.011

SFN (UniProt P31947)
Chain of UniProt P31947 (P31947 whole entry, looked up): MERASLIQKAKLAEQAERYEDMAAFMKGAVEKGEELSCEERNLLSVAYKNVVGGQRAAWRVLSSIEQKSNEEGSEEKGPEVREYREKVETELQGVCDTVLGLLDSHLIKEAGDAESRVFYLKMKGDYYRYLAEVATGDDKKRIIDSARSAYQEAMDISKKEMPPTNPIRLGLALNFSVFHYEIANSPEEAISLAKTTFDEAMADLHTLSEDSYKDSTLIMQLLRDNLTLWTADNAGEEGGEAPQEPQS
inactive: [1] 0.013 | [2] -0.239 | [3] -0.006 | [4] -0.053 | [5] -0.002 | [6] -0.004 | [7] 0.025 | [8] 0.012 | [9] -0.064 | [10] -0.03 | [11] 0.015 | [12] 0.01 | [13] -0.002 | [14] 0.035 | [15] 0.016 | [16] 0.045 | [17] 0.031 | [18] -0.036 | [19] -0.004 | [20] -0.021

SSU72 (UniProt Q9NP77)
Chain of UniProt Q9NP77 (Q9NP77 whole entry, looked up): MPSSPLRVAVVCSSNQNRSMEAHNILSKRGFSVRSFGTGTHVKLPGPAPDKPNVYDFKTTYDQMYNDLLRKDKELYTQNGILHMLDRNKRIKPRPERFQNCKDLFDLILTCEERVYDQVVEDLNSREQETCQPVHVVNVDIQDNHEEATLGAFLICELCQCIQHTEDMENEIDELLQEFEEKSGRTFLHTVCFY
inactive: [1] -0.067 | [2] 0.057 | [3] -0.071 | [4] -0.064 | [5] -0.003 | [6] 0.07 | [7] 0.005 | [8] 0.029 | [9] 0 | [10] 0.001 | [11] 0.075 | [12] 0.031 | [13] 0.026 | [14] -0.002 | [15] 0.038 | [16] -0.018 | [17] 0.025 | [18] 0.001 | [19] 0.015 | [20] 0.03

SHC1 isoform 6 (UniProt P29353)
Chain of UniProt P29353 (P29353 whole entry, looked up): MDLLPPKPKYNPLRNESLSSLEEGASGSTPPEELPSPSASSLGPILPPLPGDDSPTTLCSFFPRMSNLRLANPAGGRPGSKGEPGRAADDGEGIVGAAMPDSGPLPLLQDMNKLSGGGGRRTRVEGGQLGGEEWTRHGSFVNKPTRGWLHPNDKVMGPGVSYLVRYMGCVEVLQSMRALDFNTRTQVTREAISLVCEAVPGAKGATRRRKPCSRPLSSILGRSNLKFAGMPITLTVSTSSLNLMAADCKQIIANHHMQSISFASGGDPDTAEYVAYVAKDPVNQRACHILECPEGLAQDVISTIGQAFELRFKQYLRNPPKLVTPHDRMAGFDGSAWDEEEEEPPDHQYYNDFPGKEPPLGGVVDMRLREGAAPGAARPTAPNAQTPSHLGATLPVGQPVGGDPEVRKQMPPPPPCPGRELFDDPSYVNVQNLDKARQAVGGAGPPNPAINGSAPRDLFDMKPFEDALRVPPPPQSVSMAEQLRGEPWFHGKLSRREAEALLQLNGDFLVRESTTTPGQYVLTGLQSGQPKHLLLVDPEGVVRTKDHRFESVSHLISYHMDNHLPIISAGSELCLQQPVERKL
inactive: [1] 0.029 | [2] -0.024 | [3] 0.05 | [4] 0.035 | [5] 0.04 | [6] 0.011 | [7] -0.043 | [8] -0.005 | [9] 0.001 | [10] 0.012 | [11] 0.053 | [12] -0.007 | [13] -0.02 | [14] -0.041 | [15] -0.007 | [16] -0.016 | [17] -0.006 | [18] -0.004 | [19] 0.002 | [20] -0.008

TARBP2 (UniProt Q15633)
Chain of UniProt Q15633 (Q15633 whole entry, looked up): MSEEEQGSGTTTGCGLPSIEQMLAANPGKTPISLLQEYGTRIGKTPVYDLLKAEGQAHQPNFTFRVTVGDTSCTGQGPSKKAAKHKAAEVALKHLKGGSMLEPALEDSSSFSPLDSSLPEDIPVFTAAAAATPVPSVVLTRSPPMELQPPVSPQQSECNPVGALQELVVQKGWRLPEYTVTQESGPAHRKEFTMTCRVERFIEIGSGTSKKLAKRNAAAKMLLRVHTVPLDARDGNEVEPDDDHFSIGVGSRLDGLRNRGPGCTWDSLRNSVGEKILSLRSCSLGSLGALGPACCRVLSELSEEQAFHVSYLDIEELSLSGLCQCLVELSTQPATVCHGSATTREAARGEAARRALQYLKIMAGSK
inactive: [1] 0.03 | [2] -0.095 | [3] -0.066 | [4] -0.026 | [5] 0.007 | [6] 0.027 | [7] -0.029 | [8] 0.012 | [9] -0.002 | [10] 0.011 | [11] -0.013 | [12] 0 | [13] -0.025 | [14] -0.042 | [15] 0.013 | [16] 0.074 | [17] -0.002 | [18] 0.029 | [19] 0.062 | [20] -0.015

STK38 (UniProt Q15208)
inactive: [1] -0.018 | [2] -0.029 | [3] -0.063 | [4] -0.005 | [5] 0.038 | [6] 0.029 | [7] 0.176 | [8] -0.002 | [9] 0.055 | [10] -0.006 | [11] 0.008 | [13] 0.036 | [14] 0.048 | [15] 0.025 | [16] 0.006 | [17] 0.017 | [18] 0.014 | [19] -0.003 | [20] 0.002
active: [12] 0.361

SSBP3 (UniProt Q9BWW4)
active: [11] 0.435
inactive: [1] 0.038 | [2] -0.09 | [3] 0.004 | [4] 0.026 | [5] 0.129 | [6] -0.048 | [7] 0.018 | [8] -0.054 | [9] 0.013 | [10] 0.041 | [12] -0.024 | [13] 0 | [14] -0.038 | [15] -0.02 | [16] -0.021 | [17] -0.018 | [18] -0.018 | [19] 0 | [20] 0.054

SQLE (UniProt Q14534)
Chain of UniProt Q14534 (Q14534 whole entry, looked up): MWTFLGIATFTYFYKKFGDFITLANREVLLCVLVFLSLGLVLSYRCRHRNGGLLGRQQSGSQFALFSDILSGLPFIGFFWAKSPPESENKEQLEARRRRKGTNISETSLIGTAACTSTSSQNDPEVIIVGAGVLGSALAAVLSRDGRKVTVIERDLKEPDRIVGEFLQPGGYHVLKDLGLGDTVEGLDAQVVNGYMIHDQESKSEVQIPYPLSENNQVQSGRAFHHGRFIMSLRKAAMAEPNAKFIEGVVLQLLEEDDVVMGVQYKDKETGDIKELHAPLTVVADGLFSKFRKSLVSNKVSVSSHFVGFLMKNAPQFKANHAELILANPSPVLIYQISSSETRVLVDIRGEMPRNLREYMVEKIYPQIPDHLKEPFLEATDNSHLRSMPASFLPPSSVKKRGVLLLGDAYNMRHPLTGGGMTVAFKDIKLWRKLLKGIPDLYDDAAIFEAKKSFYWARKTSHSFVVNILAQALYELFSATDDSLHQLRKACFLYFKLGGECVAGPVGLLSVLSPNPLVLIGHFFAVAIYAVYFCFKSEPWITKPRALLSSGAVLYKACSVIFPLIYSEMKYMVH
inactive: [1] -0.025 | [2] 0.056 | [3] 0.019 | [4] -0.03 | [5] -0.028 | [6] 0.007 | [7] 0.074 | [8] -0.019 | [9] -0.084 | [10] 0.023 | [11] 0.028 | [12] 0.051 | [13] 0.081 | [14] -0.047 | [15] 0 | [16] -0.02 | [17] -0.006 | [18] 0.039 | [19] -0.06 | [20] -0.027

TAPT1 (UniProt Q6NXT6)
inactive: [1] 0 | [2] -0.092 | [3] 0.068 | [4] -0.038 | [5] -0.001 | [6] -0.059 | [7] -0.039 | [8] -0.059 | [9] 0.01 | [10] 0.002 | [11] 0.071 | [12] 0.012 | [13] -0.029 | [14] -0.07 | [15] 0.004 | [16] -0.019 | [17] -0.014 | [18] 0.09 | [19] -0.004 | [20] -0.027

SUZ12 (UniProt Q15022)
Chain of UniProt Q15022 (Q15022 whole entry, looked up): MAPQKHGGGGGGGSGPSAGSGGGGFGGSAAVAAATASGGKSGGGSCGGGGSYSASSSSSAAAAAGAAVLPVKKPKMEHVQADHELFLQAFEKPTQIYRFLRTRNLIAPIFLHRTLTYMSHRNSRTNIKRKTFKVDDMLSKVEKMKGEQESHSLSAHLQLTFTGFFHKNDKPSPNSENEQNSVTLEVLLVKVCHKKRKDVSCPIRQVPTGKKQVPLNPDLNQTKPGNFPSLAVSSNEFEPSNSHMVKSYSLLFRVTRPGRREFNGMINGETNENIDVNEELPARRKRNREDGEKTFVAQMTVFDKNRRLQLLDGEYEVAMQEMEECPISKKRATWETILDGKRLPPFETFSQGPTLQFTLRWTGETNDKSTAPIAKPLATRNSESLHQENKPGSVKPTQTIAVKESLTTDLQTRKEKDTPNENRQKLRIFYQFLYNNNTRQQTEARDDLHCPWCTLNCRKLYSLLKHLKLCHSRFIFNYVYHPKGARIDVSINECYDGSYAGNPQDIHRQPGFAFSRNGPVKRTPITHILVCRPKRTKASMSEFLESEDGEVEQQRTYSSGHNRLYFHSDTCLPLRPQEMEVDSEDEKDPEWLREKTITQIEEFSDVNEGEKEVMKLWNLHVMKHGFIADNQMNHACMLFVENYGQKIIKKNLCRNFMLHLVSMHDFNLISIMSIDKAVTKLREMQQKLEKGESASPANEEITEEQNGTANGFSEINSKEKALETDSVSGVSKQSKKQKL
active: [18] 0.289
inactive: [1] 0.024 | [2] -0.077 | [3] -0.018 | [4] 0.007 | [5] 0.004 | [6] 0.034 | [7] -0.079 | [8] -0.038 | [9] -0.021 | [10] 0.02 | [11] -0.043 | [12] 0.013 | [13] 0.003 | [14] -0.036 | [15] 0.007 | [16] -0.023 | [17] -0.09 | [19] 0.048 | [20] -0.01

SSB (UniProt P05455)
Chain of UniProt P05455 (P05455 whole entry, looked up): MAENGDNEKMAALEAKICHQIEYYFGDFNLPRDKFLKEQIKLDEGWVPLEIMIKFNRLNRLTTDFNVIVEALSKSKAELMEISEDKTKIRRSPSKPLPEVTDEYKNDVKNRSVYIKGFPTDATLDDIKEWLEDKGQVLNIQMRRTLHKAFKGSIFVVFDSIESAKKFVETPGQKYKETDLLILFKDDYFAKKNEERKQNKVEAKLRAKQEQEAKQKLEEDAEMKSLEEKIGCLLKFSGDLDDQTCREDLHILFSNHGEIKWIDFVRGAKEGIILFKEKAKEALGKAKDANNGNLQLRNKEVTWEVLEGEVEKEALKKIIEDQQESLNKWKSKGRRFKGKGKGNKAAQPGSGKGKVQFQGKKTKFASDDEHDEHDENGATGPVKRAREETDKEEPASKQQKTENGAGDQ
inactive: [1] -0.008 | [2] 0.007 | [3] -0.014 | [4] -0.025 | [5] -0.009 | [6] 0.001 | [7] -0.015 | [8] 0.013 | [9] 0.002 | [10] -0.011 | [11] -0.007 | [12] -0.009 | [13] -0.005 | [14] -0.006 | [15] 0.004 | [16] -0.015 | [17] -0.013 | [18] -0.006 | [19] 0.007 | [20] 0.006

SKA3 (UniProt Q8IX90)
Chain of UniProt Q8IX90 (Q8IX90 whole entry, looked up): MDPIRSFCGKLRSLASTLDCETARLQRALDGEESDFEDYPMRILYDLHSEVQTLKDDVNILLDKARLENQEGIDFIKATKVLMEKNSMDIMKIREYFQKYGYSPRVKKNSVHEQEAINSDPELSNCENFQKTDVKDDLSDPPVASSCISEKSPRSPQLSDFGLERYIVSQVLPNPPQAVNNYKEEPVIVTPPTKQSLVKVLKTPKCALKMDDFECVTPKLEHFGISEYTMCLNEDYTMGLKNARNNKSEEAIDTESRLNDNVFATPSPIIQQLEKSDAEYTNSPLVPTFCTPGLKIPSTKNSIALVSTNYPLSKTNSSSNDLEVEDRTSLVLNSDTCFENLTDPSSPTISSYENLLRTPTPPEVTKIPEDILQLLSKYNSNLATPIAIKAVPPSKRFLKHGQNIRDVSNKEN
inactive: [1] 0.018 | [2] -0.081 | [3] 0.02 | [4] -0.01 | [5] -0.052 | [6] -0.022 | [7] 0.001 | [8] -0.02 | [9] 0.042 | [10] 0.013 | [11] 0.001 | [12] -0.032 | [13] -0.021 | [14] -0.038 | [15] 0.007 | [16] 0.027 | [17] -0.011 | [18] 0.027 | [19] 0.025 | [20] -0.046

SLC11A2 isoform 3 (UniProt P49281)
inactive: [1] -0.005 | [2] -0.041 | [3] -0.009 | [4] -0.013 | [5] 0 | [6] 0.011 | [7] 0.046 | [8] -0.004 | [9] 0.026 | [10] 0.024 | [11] -0.032 | [12] -0.018 | [13] -0.038 | [14] -0.093 | [15] 0.017 | [16] 0.242 | [17] -0.001 | [18] 0.094 | [19] 0.001 | [20] 0.003

SMC6 (UniProt Q96SB8)
Chain of UniProt Q96SB8 (Q96SB8 whole entry, looked up): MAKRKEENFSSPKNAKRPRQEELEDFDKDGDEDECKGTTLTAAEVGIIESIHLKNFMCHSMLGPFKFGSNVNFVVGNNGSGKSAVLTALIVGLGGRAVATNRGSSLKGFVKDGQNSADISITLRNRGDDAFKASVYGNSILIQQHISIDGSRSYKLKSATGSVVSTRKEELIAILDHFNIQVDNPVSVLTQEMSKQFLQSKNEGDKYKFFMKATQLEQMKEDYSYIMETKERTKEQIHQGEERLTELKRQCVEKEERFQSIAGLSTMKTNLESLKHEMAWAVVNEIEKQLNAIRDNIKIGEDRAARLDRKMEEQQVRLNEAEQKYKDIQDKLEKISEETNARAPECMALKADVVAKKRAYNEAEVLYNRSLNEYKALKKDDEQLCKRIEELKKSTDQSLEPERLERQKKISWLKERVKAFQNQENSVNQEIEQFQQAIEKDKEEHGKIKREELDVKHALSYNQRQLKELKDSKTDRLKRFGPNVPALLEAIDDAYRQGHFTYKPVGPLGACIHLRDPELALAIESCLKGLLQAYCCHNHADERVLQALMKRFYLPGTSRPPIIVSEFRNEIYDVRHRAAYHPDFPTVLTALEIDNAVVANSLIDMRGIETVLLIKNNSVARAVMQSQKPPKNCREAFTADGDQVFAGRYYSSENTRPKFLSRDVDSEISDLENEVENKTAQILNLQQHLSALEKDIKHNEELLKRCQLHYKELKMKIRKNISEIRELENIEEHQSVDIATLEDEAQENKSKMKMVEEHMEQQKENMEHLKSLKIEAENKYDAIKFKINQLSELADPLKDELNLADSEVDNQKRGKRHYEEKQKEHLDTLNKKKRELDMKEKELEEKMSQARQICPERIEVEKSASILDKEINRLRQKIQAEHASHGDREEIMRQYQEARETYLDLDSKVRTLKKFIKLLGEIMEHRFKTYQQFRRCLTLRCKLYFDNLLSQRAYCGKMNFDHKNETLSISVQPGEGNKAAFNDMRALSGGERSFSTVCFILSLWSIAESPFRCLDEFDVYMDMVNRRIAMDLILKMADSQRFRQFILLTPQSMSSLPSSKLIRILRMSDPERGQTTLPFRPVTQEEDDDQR
inactive: [1] 0.02 | [2] 0.038 | [3] -0.03 | [4] -0.002 | [5] -0.009 | [6] 0.019 | [7] -0.055 | [8] -0.031 | [9] 0.03 | [10] 0.01 | [11] 0.021 | [12] -0.006 | [13] 0.005 | [14] -0.012 | [15] 0.023 | [16] 0.065 | [17] 0.006 | [18] 0.006 | [19] 0.001 | [20] -0.01

SOAT1 (UniProt P35610)
inactive: [1] 0.06 | [2] -0.007 | [3] -0.042 | [4] 0 | [5] -0.048 | [6] 0.056 | [7] -0.058 | [8] -0.056 | [9] -0.019 | [10] 0 | [11] 0.043 | [12] 0.017 | [13] 0.151 | [14] -0.107 | [15] -0.055 | [16] -0.046 | [17] -0.022 | [18] 0.1 | [19] -0.012 | [20] 0.019
